High-throughput results: PubChem, National Center for Advancing Translational Sciences (NCATS)
TDP1 cell CPT: DT40-hTDP1 cell growth loss with CPT. chicken DT40 Tdp1-/-;hTDP1 cells + 20 nM CPT, ATP luminescence, 48 h. Potency, µM (titrated, usually from 46.2 µM), most hits filed as inhibitors. 420,000 tested, 12% active; also: nearly all actives have a fitted effect of over 55% in size
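Chicken DT40 Tdp1-/- cells stably complemented with human TDP1 were seeded at 400 cells/well in medium containing 20 nM camptothecin, exposed to pin-transferred compounds, and grown at 37 °C for at least 48 hr. Viability was read as ATP luminescence.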
TDP1 cell noCPT: qHTS for Inhibitors of human tyrosyl-DNA phosphodiesterase 1 (TDP1): qHTS in cells in absence of CPT; DT40 Tdp1-/- hTDP1 cells, no CPT, ATP luminescence, 48 h; Potency, µM (top dose mostly 46.2 µM), most hits filed as inhibitors; 420,000 tested, 15% active; AID 686978, 2013; also: nearly all actives have a fitted effect of over 55% in size
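Chicken DT40 Tdp1-/- cells stably complemented with human TDP1 were seeded at 400 cells/well with DMSO in place of 20 nM camptothecin. After compound pinning, cells grew at least 48 hr at 37 °C; viability read by CellTiter-Glo luminescence.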
HT1080NT lethal: kills 2HG-producing HT-1080-NT fibrosarcoma cells; HT-1080-NT fibrosarcoma viability, CellTiter-Glo ATP luminescence, 48 h; Potency, µM (doses to about 46.1 µM), most hits filed as cytotoxic; 360,000 tested, 1.6% active; AID 686970;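 also: NT is the 2HG producing partner of a matched IDH1 knockdown line; nearly all actives have a fitted effect of over 55% in size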
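Fibrosarcoma NT cells, 750 per well in 5% FBS RPMI, were exposed to compound for 48 hours. Viability: CellTiter-Glo luminescence.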
HT1080 IDH1KD tx: toxicity to HT-1080 IDH1 knockdown cells (counter line). HT-1080 IDH1 knockdown viability, ATP luminescence, 48 h. Potency, µM (highest dose often 46.1 µM), actives largely listed as cytotoxic. 360,000 tested, 2% active
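Knockdown cells (IDH1KD HT-1080) received compounds 2 h after plating at 750 cells/well and were kept 48 h at 37 °C in 5% FBS RPMI. A CellTiter-Glo luminescence read gave % activity for curve fitting.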
IL1B secr inh: blocks inflammasome-driven IL-1 beta release. THP-1 LPS/ATP IL-1B secretion, AlphaLISA, 16 h; active compounds read low. activity change, % at 57.5 µM. 360,000 tested, 4.7% active; in the data active = activity change below about -50%; inconclusive = mostly about -30% to -49%
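Secreted IL-1B measured by AlphaLISA bead assay after 16 h compound exposure of THP-1 cells; compounds (final up to 57.5 uM) added 1 h before LPS (250 ng/mL) and ATP (1.25 mM) stimulation; lower signal means less secretion.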
A number is an active result; i = inactive; ? = inconclusive; nt = not tested or not shown. Only some compounds are listed: those with a hit (about 19% of all), similar ones and a draw of the others. Unless noted, calls follow the shape of the dose curve; as a rule, active = well fitted curve in the direction sought with a large enough effect; inconclusive = small, poorly fitted or top-dose-only effect, or another doubt; inactive = no such curve, though single readings can be large; an effect the other way counts as inactive or inconclusive.

SMILES	TDP1 cell CPT	TDP1 cell noCPT	HT1080NT lethal	HT1080 IDH1KD tx	IL1B secr inh
CC(C)c1cccc(NC(=O)COC(=O)c2ccccc2OCc2cccc(Br)c2)c1	?	15.8µM	nt	nt	nt
O=C(CC(=O)Nc1ccc(Cl)cc1)N/N=C\c1cccc(F)c1	i	i	i	i	i
CC1CC(C)CN(C(=O)c2ccc(CSc3nc4ccncc4[nH]3)cc2)C1 (centres undefined)	?	12µM	i	i	i
O=C(N/N=C/c1ccc(Cl)cc1Cl)c1cccc(N2CCCC2=O)c1	i	i	i	i	?
COc1ccc(N2CCN(CC(=O)Nc3cccc(S(=O)(=O)N4CCOCC4)c3)CC2)cc1	?	9.2µM	i	i	i
Cc1ccc(C)c(Nc2nc3ccccc3[nH]2)c1	i	i	i	i	-94
O=C(CSc1nc(Cc2ccccc2)nc2ccccc12)Nc1nc2c(s1)CCCC2	?	?	i	?	i
CCCCc1cn([C@@H](CCCCNC(=O)OC(C)(C)C)C(=O)N2CCN(C(=O)OC(C)(C)C)CC2)nn1	?	?	i	i	i
CC(O)(c1cccc(F)c1)c1nc(-c2ccncc2)cs1 (centres undefined)	15µM	18µM	?	?	i
CN(CC(=O)Nc1ccc(OC(F)(F)F)cc1)C(=O)c1ccccc1SCC(=O)N1CCCC1	23µM	?	i	i	i
COc1ccc(C(C)(NC(C)=O)c2nc(-c3ccncc3)cs2)cc1 (centres undefined)	i	i	i	i	i
CC(C)c1ccc(CC(=O)N2CCC2(C)C(=O)Nc2ccc3c(c2)OCCO3)cc1 (centres undefined)	i	?	i	i	i
Cc1cccc(NC(=O)c2ccc3nc(N4CCOCC4)sc3c2)c1C	?	?	i	i	i
CCCCCCCN(CC)CCCC(O)c1ccc(NS(C)(=O)=O)cc1 (centres undefined)	?	i	nt	nt	nt
O=C(CCC(=O)N1CCN(c2ccccc2F)CC1)c1ccc(F)cc1	i	?	i	i	i
Cc1ccc(S(=O)(=O)/N=C(/c2ccc(F)cc2)N(C)C)cc1	i	i	i	i	i
C#CCOCCOCCOCCNc1nc(N2CCN(C(=O)CCCCCCCCCCNC(=O)[C@H]([C@@H](C)CC)n3cc(CCCCN=C(N)N)nn3)CC2)nc(N2CCN(C(=O)CCCCCCCCCCNC(=O)[C@H](CCCCN)n3cc(C)nn3)CC2)n1	23µM	8.2µM	?	?	-112
C/C(=N\NC(N)=S)C1=CCC2C3CC[C@H]4CC(O)CC[C@]4(C)C3CC[C@]12C (some centres undefined)	18µM	5.2µM	i	i	-52
Cc1ccc(C2(CC(=O)N3CCCC3)CCOC(C(C)C)C2)cc1 (centres undefined)	?	?	i	i	i
O=C(/C=C/c1ccc(Cl)cc1)Nc1nccs1	i	?	i	i	i
COc1ccc(NC(=O)CSCC(=O)Nc2ccccc2N2CCCC2)cc1	i	i	i	i	i
Cc1ccc(NC(=O)C[n+]2cc(-c3ccccc3)n3c2CCC3)c(C)c1	i	?	i	i	i
COc1cccc(C(=O)NCC(=O)N/N=C/c2cccs2)c1	i	i	i	i	i
Cc1oc(-c2cccs2)nc1CN1CC[C@@](O)(c2ccccc2)[C@H]2CCCC[C@@H]21	?	?	i	i	-74
CN1CC(=O)N2[C@H](c3ccc4c(c3)OCO4)c3[nH]c4ccccc4c3C[C@@H]2C1=O	i	i	i	i	i
SMILES	TDP1 cell CPT	TDP1 cell noCPT	HT1080NT lethal	HT1080 IDH1KD tx	IL1B secr inh
CS(=O)(=O)N1CCC(C(=O)N2CCc3ccccc3C2)CC1	i	i	i	i	i
O=C(NCc1ccc(F)cc1)c1cc(C2CCCN(C(=O)c3ccccn3)C2)on1 (centres undefined)	i	i	i	i	i
COC(=O)Cn1c(C)c(/C=C/c2cc[n+](C)cc2)c2ccccc21	?	16.4µM	i	i	i
CCOC(=O)c1c(C)oc2ccc(O)c(CN(C)C)c12	i	?	i	i	i
C[C@H](c1ccccc1)N1C[C@@H](COCc2ccccc2)Oc2cc(N3CC[C@H](O)C3)ccc2S1(=O)=O	?	16.4µM	?	?	i
C=CCn1c(SCc2ccccc2Cl)nnc1-c1sc2nc(C)cc(C)c2c1N	?	23.1µM	?	i	i
CCOc1ccc(C2C(C(=O)Nc3ccccc3)=C(C)Nc3nc(-c4ccccc4Cl)nn32)cc1OC (centres undefined)	?	18.4µM	nt	nt	nt
CC[C@]12c3[nH]c4ccccc4c3CCN1C(=O)C(CC(=O)NCCCn1ccnc1)C[C@@H]2C(=O)N1CCN(C(=O)c2ccco2)CC1 (some centres undefined)	i	i	i	i	i
CNC[C@@H]1OCc2cnnn2CCCC(=O)N([C@H](C)CO)C[C@H]1C	i	i	i	i	i
COC(=O)c1sccc1NC(=O)CC1C(=O)NCCN1C(=O)c1ccc(C)c(C)c1 (centres undefined)	i	i	i	i	nt
CC1CCCN(C(=O)c2cn(-c3ccccc3)nc2-c2cccnc2)C1 (centres undefined)	i	?	i	i	i
Cc1c(S(=O)(=O)NC2CCCCC2)c(=O)n(C)c(=O)n1C	i	i	i	i	i
CCc1ccc(-c2nc(CCl)cs2)cc1	12µM	?	i	i	i
Cc1ccccc1OCC(=O)Nc1ccc(N2CCN(C(=O)c3ccco3)CC2)cc1	?	21µM	?	i	?
CCOC(=O)c1ccc(NC(=O)CCc2nc(-c3ccccc3)no2)cc1	18.4µM	29.1µM	i	i	i
CC1(C(=O)Nc2cccc(Oc3ccccc3)c2)Cc2c(-c3ccccc3)ccnc2O1 (centres undefined)	?	?	?	?	i
N#C/C(C(=O)NCc1ccccc1)=C1/N=C(NC(=O)c2cccs2)c2ccccc21	16.4µM	10.3µM	i	i	i
OCC1(Cc2ccccc2)CCN(C2CCN(c3ccccc3F)CC2)CC1	?	23.1µM	i	i	-85.1
COc1ccc(C2CC(c3cccc(Br)c3)=NN2c2ccc(S(N)(=O)=O)cc2)cc1 (centres undefined)	25.9µM	?	?	?	i
Cc1cc(Cl)ccc1NC(=O)CN1CCCC1	i	i	i	i	i
COc1ccc(Br)cc1CN(C)C(C)C(=O)Nc1cc([N+](=O)[O-])ccc1OC (centres undefined)	?	23µM	i	i	i
CCN(CC)S(=O)(=O)c1ccc2oc(C(=O)N3CCCCCC3)c(C)c2c1	?	9.2µM	i	i	i
CCOC(=O)c1nnn(-c2nonc2N)c1CN(CC)c1ccccc1	i	?	i	i	i
Cc1ccc([C@H]2C[C@@H](O)[C@H](n3cc(-c4ccc(F)cc4)nn3)CN2C(=O)C2CCCCC2)cc1	?	23µM	i	i	i
CCCCC(=O)Nc1ccc(N2CCN(C(=O)CC)CC2)cc1	i	i	i	i	i
SMILES	TDP1 cell CPT	TDP1 cell noCPT	HT1080NT lethal	HT1080 IDH1KD tx	IL1B secr inh
CCOc1ccccc1NC(=O)C(C)SCc1ccccc1 (centres undefined)	i	i	i	i	i
COc1ccc(C(=O)NCC(=O)OCc2c(Cl)cccc2Cl)cc1OC	?	14.6µM	i	i	i
O=C1c2ccccc2S(=O)(=O)c2cc(N3CCC4(CC3)OCCO4)ccc21	?	?	i	i	i
N#C/C(=C/c1cn(-c2ccccc2)nc1-c1cccc(OCc2ccccc2)c1)C(=O)NCCCn1ccnc1	?	?	i	?	-75.3
COc1ncc2nc(-c3ccccc3)c(=O)n(C3CC3)c2n1	i	i	nt	nt	nt
CCc1nc2c(OCC(=O)c3ccc(Cl)cc3Cl)cccn2c1N(C)C(=O)COc1ccccc1	?	?	?	?	i
